From the supplement of paper PMC9262897, “Low-cost anti-mycobacterial drug discovery using engineered E. coli” (Nature Communications, 2022)
Where a name gives a salt, the structure may show the parent alone. ± gives the standard deviation of the averaged measurements.

Legend:
Experiment in all cases: growth (OD600 after 10 h); higher = more growth (less inhibition)
[1] = tested on: E. coli TESEC Alr+ wild-type control; conditions: compound 0.1 mM; raw OD600 reference: median of DMSO wells 0.241, cell-free background 0.041
Description: (§1)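 TESEC Mtb Alr E. coli, or the Alr+ wild-type control, in 384-well plates with Prestwick library compounds at 0.1 mM and 1% DMSO, across arabinose induction levels of 1E3 to 1E7 nM. Growth is read as OD600 after 10 h at 37 °C in triplicate biological replicates.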

[2] = tested on: E. coli TESEC Mtb Alr; conditions: compound 0.1 mM
Description: as §1

[3] = tested on: E. coli TESEC Mtb Asd; conditions: compound 0.1 mM
Description: (§2)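 TESEC E. coli strains in which the native enzyme is deleted and replaced by arabinose-inducible Mtb Asd, DapB, CysH or TrpD, each grown in its selective medium. Strains were screened against the Prestwick library at 0.1 mM and 1% DMSO in 384-well format at low and high arabinose induction. Growth is read as OD600 after 10 h in triplicate.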

[4] = tested on: E. coli TESEC Mtb Alr; conditions: compound 0.1 mM; remark: listed apart in the source
Description: (§3)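 TESEC Mtb Alr E. coli (ΔaraC ΔtolC ΔentC Δalr ΔdadX, arabinose-inducible Mtb Alr) or the Alr+ wild-type control strain, grown in defined M9-fructose medium without D-alanine in 96-well plates with Prestwick library compounds at 0.1 mM and 1% DMSO. Low Alr induction is 0.1 µM arabinose and high induction is 10 mM arabinose.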

[5] = tested on: E. coli TESEC Alr+ wild-type control; conditions: compound 0.1 mM; raw OD600 reference: median of DMSO wells 0.49, cell-free background 0.052
Description: as §3

[6] = tested on: E. coli TESEC Mtb DapB; conditions: compound 0.1 mM
Description: as §2

[7] = arabinose 1000 nM, raw OD600 reference: median of DMSO wells 0.294, cell-free background 0.041
[8] = arabinose 10000 nM, raw OD600 reference: median of DMSO wells 0.264, cell-free background 0.041
[9] = arabinose 100000 nM, raw OD600 reference: median of DMSO wells 0.201, cell-free background 0.041
[10] = arabinose 1000000 nM, raw OD600 reference: median of DMSO wells 0.193, cell-free background 0.041
[11] = arabinose 10000000 nM, raw OD600 reference: median of DMSO wells 0.146, cell-free background 0.041
[12] = arabinose induction (level): High, raw OD600 reference: median of DMSO wells 0.331, cell-free background 0.041
[13] = arabinose induction (level): Low, raw OD600 reference: median of DMSO wells 0.417, cell-free background 0.041
[14] = arabinose 100 nM, raw OD600 reference: median of DMSO wells 0.413, cell-free background 0.052
[15] = arabinose 10000000 nM, raw OD600 reference: median of DMSO wells […], cell-free background 0.052
[16] = arabinose induction (level): High, raw OD600 reference: median of DMSO wells […], cell-free background 0.041
[17] = arabinose induction (level): Low, raw OD600 reference: median of DMSO wells 0.227, cell-free background 0.041

| Compound | growth [1] | growth [2, 7] | growth [2, 8] | growth [2, 9] | growth [2, 10] | growth [2, 11] | growth [3, 12] | growth [3, 13] | growth [4, 14] | growth [4, 15] | growth [5] | growth [6, 16] | growth [6, 17] |
| --- | --- | --- | --- | --- | --- | --- | --- | --- | --- | --- | --- | --- | --- |
| COc1cc(C(=O)N2CCOCC2)cc(OC)c1OC [Trimetozine] | 0.253 ± 0.004 | 0.313 ± 0.014 | 0.2694 ± 0.0015 | 0.22 ± 0.0037 | 0.203 ± 0.023 | 0.14 ± 0.0052 | 0.288 ± 0.0085 | 0.441 ± 0.018 | 0.401 ± 0.0073 | 0.363 ± 0.0044 |  |  |  |
| CC(C)(Oc1ccc(C2CC2(Cl)Cl)cc1)C(=O)O (centres undefined) [Ciprofibrate] | 0.205 ± 0.046 | 0.263 ± 0.0056 | 0.273 ± 0.0078 | 0.154 ± 0.004 | 0.187 ± 0.016 | 0.123 ± 0.0026 | 0.26 ± 0.032 | 0.303 ± 0.051 | 0.43 ± 0.0055 | 0.312 ± 0.016 |  |  |  |
| CCCCC(=O)O[C@H]1CC[C@H]2[C@@H]3CCc4cc(O)ccc4[C@H]3CC[C@]12C [Estradiol Valerate] | 0.252 ± 0.004 | 0.307 ± 0.0067 | 0.285 ± 0.0065 | 0.215 ± 0.016 | 0.221 ± 0.021 | 0.13 ± 0.0034 | 0.404 ± 0.031 | 0.396 ± 0.048 | 0.436 ± 0.018 | 0.38 ± 0.0047 |  |  |  |
| CCn1cc(C(=O)O)c(=O)c2cc(F)c(N3CCNC(C)C3)c(F)c21 (centres undefined) [Lomefloxacin hydrochloride] | 0.04153 ± 0.0004 | 0.0411 ± 0.00064 | 0.03993 ± 0.00021 | 0.0417 ± 0.00042 | 0.03983 ± 0.00025 | 0.04157 ± 0.00015 | 0.04757 ± 0.00021 | 0.0494 ± 0.0013 | 0.0534 ± 0.0016 | 0.0512 ± 0.0011 |  |  |  |
| O=C(CCNNC(=O)c1ccncc1)NCc1ccccc1 [Nialamide] | 0.237 ± 0.0061 | 0.28 ± 0.01 | 0.276 ± 0.0091 | 0.193 ± 0.018 | 0.208 ± 0.0031 | 0.144 ± 0.0023 | 0.237 ± 0.041 | 0.346 ± 0.062 | 0.431 ± 0.0058 | 0.337 ± 0.023 |  |  |  |
| Cc1cccc(C)c1OCC(C)N (centres undefined) [Mexiletine hydrochloride] | 0.225 ± 0.0049 | 0.276 ± 0.0054 | 0.262 ± 0.0058 | 0.223 ± 0.038 | 0.171 ± 0.0031 | 0.143 ± 0.0056 | 0.348 ± 0.076 | 0.397 ± 0.033 | 0.4 ± 0.015 | 0.352 ± 0.015 |  |  |  |
| Cc1c(O)c(=O)n(-c2ccccc2)n1C [Antipyrine, 4-hydroxy] | 0.2468 ± 0.00085 | 0.289 ± 0.012 | 0.252 ± 0.0096 | 0.211 ± 0.0099 | 0.182 ± 0.004 | 0.154 ± 0.0051 | 0.338 ± 0.034 | 0.375 ± 0.01 | 0.405 ± 0.0081 | 0.37 ± 0.033 | 0.507 ± 0.069 |  |  |
| NC(=O)NC1NC(=O)NC1=O (centres undefined) [Allantoin] | 0.253 ± 0.015 | 0.281 ± 0.017 | 0.258 ± 0.0083 | 0.244 ± 0.0082 | 0.173 ± 0.0071 | 0.142 ± 0.0025 | 0.375 ± 0.027 | 0.424 ± 0.028 | 0.41 ± 0.011 | 0.28 ± 0.14 |  |  |  |
| CO[C@@H]1[C@@H](O[C@@H]2O[C@H](C)[C@@H](O[C@H]3C[C@@](C)(O)[C@@H](OC(=O)CC(C)C)[C@H](C)O3)[C@H](N(C)C)[C@H]2O)[C@@H](CC=O)C[C@@H](C)[C@@H](O)/C=C/C=C/C[C@@H](C)OC(=O)C[C@H]1OC(C)=O [Josamycin] | 0.04167 ± 0.00025 | 0.04093 ± 5.8e-05 | 0.0406 ± 0.00026 | 0.04147 ± 0.00015 | 0.04073 ± 0.00029 | 0.04137 ± 5.8e-05 | 0.0609 ± 0.0067 | 0.0594 ± 0.0064 | 0.0755 ± 0.021 | 0.0519 ± 0.00093 |  |  |  |
| NS(=O)(=O)c1cc2c(cc1C(F)(F)F)NCNS2(=O)=O [Hydroflumethiazide] | 0.2612 ± 0.002 | 0.296 ± 0.0066 | 0.262 ± 0.01 | 0.239 ± 0.011 | 0.1758 ± 0.0006 | 0.147 ± 0.0041 | 0.388 ± 0.036 | 0.442 ± 0.06 | 0.406 ± 0.013 | 0.32 ± 0.053 | 0.455 ± 0.035 |  |  |
| CC(NCCC(c1ccccc1)c1ccccc1)c1ccccc1 (centres undefined) [Fendiline hydrochloride] | 0.03973 ± 0.00035 | 0.0413 ± 0.0034 | 0.03877 ± 0.00012 | 0.0416 ± 0.0018 | 0.0386 ± 0.00049 | 0.04153 ± 0.00035 | 0.0469 ± 0.0006 | 0.04653 ± 0.00025 | 0.4097 ± 0.0034 | 0.0578 ± 0.0028 |  |  |  |
| Cc1c(OCC(F)(F)F)ccnc1C[S+]([O-])c1nc2ccccc2[nH]1 (centres undefined) [Lansoprazole] | 0.131 ± 0.0017 |  |  |  |  |  | 0.236 ± 0.024 | 0.191 ± 0.0085 | 0.363 ± 0.035 | 0.163 ± 0.025 | 0.377 ± 0.011 | 0.175 ± 0.0097 | 0.203 ± 0.02 |
| COc1cc(C)c(/C=C/C(C)=C/C=C/C(C)=C/C(=O)O)c(C)c1C [Acitretin] | 0.227 ± 0.0077 | 0.276 ± 0.0084 | 0.127 ± 0.0023 | 0.228 ± 0.03 | 0.06247 ± 0.00031 | 0.162 ± 0.0072 | 0.137 ± 0.015 | 0.145 ± 0.0072 | 0.369 ± 0.0094 | 0.199 ± 0.02 |  |  |  |
| C=CCOc1ccccc1OCC(O)CNC(C)C (centres undefined) [Oxprenolol hydrochloride] | 0.2186 ± 0.001 | 0.281 ± 0.0082 | 0.271 ± 0.0046 | 0.1983 ± 0.00078 | 0.208 ± 0.023 | 0.141 ± 0.0071 | 0.332 ± 0.062 | 0.368 ± 0.013 | 0.414 ± 0.0042 | 0.357 ± 0.0083 |  |  |  |
| CN(C)CCCSC(=N)N [Dimaprit dihydrochloride] | 0.2627 ± 0.0019 |  |  |  |  |  | 0.255 ± 0.035 | 0.409 ± 0.093 | 0.406 ± 0.015 | 0.349 ± 0.019 | 0.617 ± 0.017 | 0.196 ± 0.006 | 0.199 ± 0.016 |
| CCc1cc(Cl)c(OC)c(C(=O)NC[C@@H]2CCCN2CC)c1O [S(-)Eticlopride hydrochloride] | 0.191 ± 0.013 |  |  |  |  |  | 0.189 ± 0.015 | 0.356 ± 0.07 | 0.399 ± 0.0083 | 0.272 ± 0.021 | 0.567 ± 0.012 | 0.181 ± 0.011 | 0.259 ± 0.0028 |
| CC(=O)OC[C@H]1O[C@@H]([S-])[C@H](OC(C)=O)[C@@H](OC(C)=O)[C@@H]1OC(C)=O.CCP(CC)CC.[Au+] [Auranofin] | 0.0481 ± 0.0033 |  |  |  |  |  | 0.0525 ± 0.0026 | 0.0514 ± 0.0016 | 0.0775 ± 0.008 | 0.056 ± 0.00069 | 0.059 ± 0.00026 | 0.0674 ± 0.019 | 0.111 ± 0.019 |
| CCCCCCC[N+](CC)(CC)CCCCc1ccc(Cl)cc1 [Clofilium tosylate] | 0.03993 ± 0.00025 | 0.03923 ± 5.8e-05 | 0.039 ± 0.00017 | 0.03977 ± 0.00021 | 0.03863 ± 0.00025 | 0.0398 ± 0.00026 | 0.0468 ± 0.00026 | 0.0474 ± 0.00051 | 0.0551 ± 0.0018 | 0.05213 ± 0.0004 |  |  |  |
